Screens as filed in PubChem.
IL1B secr inh: blocks inflammasome-driven IL-1 beta release | AID 743279 | THP-1 LPS/ATP IL-1B secretion, AlphaLISA, 16 h; stronger effect = lower value | activity change, % at 57.5 µM | hit rate 4.7% among 360,000; in the data active means activity change below about -50%; inconclusive means mostly about -30% to -49%
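THP-1 cells pretreated 1 hr with compounds (up to 57.5 uM final), then stimulated with LPS (250 ng/mL final) plus ATP (1.25 mM final); secreted IL-1B measured by AlphaLISA after 16 hr, decreased signal indicating inhibition.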
DT40 TDP1 no CPT: qHTS for Inhibitors of human tyrosyl-DNA phosphodiesterase 1 (TDP1): qHTS in cells in absence of CPT; DT40 Tdp1-/- hTDP1 cells, no CPT, ATP luminescence, 48 h; Potency, µM (highest dose often 46.2 µM), inactives show at the highest dose activity change, negative = growth inhibition, most hits filed as inhibitors; hit rate 15% among 420,000; AID 686978, 2013; further: potency means the concentration at half of the fitted maximal effect; nearly all actives have a fitted effect of over 55% in size
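Stably hTDP1-transfected Tdp1-null chicken DT40 cells were treated with library compounds minus camptothecin and grown for at least 48 hr at 37 °C, after which cellular ATP was quantified by luminescence.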
HT1080-NT tox: kills 2HG-producing HT-1080-NT fibrosarcoma cells. HT-1080-NT fibrosarcoma viability, CellTiter-Glo ATP luminescence, 48 h. Potency, µM (highest dose often 46.1 µM), without a hit: at the top dose activity, negative = less viability, usual class: cytotoxic. hit rate 1.6% among 360,000. AID 686970;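 further: NT is the 2HG producing partner of a matched IDH1 knockdown line; potency means the concentration at half of the fitted maximal effect; 0% = DMSO-treated cells and -100% = media-only wells without cells; nearly all actives have a fitted effect of over 55% in size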
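Viability by CellTiter-Glo luminescence after 48 h compound exposure at 37C of HT-1080-NT cells (750/well, RPMI, 5% FBS). % activity scaled between DMSO wells and medium-only wells, then curve-fitted and categorized by curve class.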
TDP1 cell CPT: growth inhibition of DT40 Tdp1-/-;hTDP1 cells with camptothecin (screen for TDP1 inhibitors); chicken DT40 Tdp1-/-;hTDP1 cells + 20 nM CPT, ATP luminescence, 48 h; Potency, µM (top dose mostly 46.2 µM), without a hit: top-dose activity change, negative = growth inhibition, usual class: inhibitors; hit rate 12% among 420,000; AID 686979; further: potency means the concentration at half of the fitted maximal effect; nearly all actives have a fitted effect of over 55% in size
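Cell growth measured by CellTiter-Glo luminescence after a minimum 48 h, 37 C compound exposure with 20 nM CPT in Tdp1-knockout DT40 cells stably expressing hTDP1, seeded 400/well; qHTS titration format.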
ALOX12 inh: inhibitors of human 12S-lipoxygenase ALOX12; AID 1671190; Potency, µM (top dose mostly 108 µM), inactives show at the highest dose activity change, negative = inhibition, usual class: inhibitors; purified 12hLO, xylenol orange hydroperoxide absorbance; hit rate 1.1% among 580,000; P18054; further: potency means the concentration at half of the fitted maximal effect
Target sequence (P18054 whole entry, looked up): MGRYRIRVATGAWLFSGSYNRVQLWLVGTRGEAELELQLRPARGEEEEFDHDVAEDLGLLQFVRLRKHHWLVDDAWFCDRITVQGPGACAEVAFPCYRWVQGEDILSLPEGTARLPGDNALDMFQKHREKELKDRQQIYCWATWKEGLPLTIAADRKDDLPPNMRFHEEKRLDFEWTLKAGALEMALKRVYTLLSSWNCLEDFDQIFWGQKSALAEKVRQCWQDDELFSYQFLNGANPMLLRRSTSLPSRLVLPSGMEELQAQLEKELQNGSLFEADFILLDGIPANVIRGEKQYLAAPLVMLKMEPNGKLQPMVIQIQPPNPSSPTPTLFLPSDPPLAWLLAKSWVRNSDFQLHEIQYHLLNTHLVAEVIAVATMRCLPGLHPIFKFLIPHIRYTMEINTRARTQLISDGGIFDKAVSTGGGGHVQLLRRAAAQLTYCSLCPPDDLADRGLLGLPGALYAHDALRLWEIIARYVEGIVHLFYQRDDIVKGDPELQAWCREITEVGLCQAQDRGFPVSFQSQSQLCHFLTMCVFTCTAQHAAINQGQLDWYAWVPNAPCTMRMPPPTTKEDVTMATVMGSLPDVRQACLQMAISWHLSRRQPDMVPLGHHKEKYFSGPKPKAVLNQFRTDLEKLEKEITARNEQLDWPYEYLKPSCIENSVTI
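Hydroperoxide product was detected by ferrous iron/xylenol orange as the 573 to 405 nm absorbance ratio. Arachidonic acid at 40 uM (final) was turned over for 30 min at room temperature by 150 nM human 12hLO, pH 7.0 Hepes buffer, after 15 min compound preincubation.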
HT1080 IDH1KD tx: toxicity to HT-1080 IDH1 knockdown cells (counter line); AID 686971; Potency, µM (doses to about 46.1 µM), inactives show at the top dose activity, negative = toxicity, most hits filed as cytotoxic; hit rate 2% among 360,000; HT-1080 IDH1 knockdown viability, ATP luminescence, 48 h;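 further: potency means the concentration at half of the fitted maximal effect; 0% = DMSO wells and -100% = cell-free medium wells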
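After a 2 h attachment period, IDH1KD HT-1080 cells took pin-transferred compound for 48 h at 37 °C; ATP-based luminescence after 10 min room-temperature reagent incubation reported viability.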
Active calls of the source: *; ! = repeats disagree; [ ] = another dose, or the depositor's remark. This excerpt belongs to a sample that is enriched for hits. Unless noted, the call rests on the fitted dose curve; in most records, active means well fitted curve in the direction sought with a large enough effect; inconclusive means small, poorly fitted or top-dose-only effect, or another doubt; inactive means no such curve, though single readings can be large; an effect the other way counts as inactive or inconclusive. Unless noted, on the % scale 0 is the no-effect control and ±100 the full control effect.

CC(C)(C)CC(C)(C)NC(=S)Nc1ccc(S(=O)(=O)N2CCOCC2)cc1 was read as IL1B secr inh -70.6*, DT40 TDP1 no CPT inconclusive, HT1080-NT tox inconclusive, TDP1 cell CPT inconclusive, ALOX12 inh inconclusive and HT1080 IDH1KD tx inconclusive.
NC(N)=NC(N)=Nc1cccc2ccccc12 was read as IL1B secr inh -6.8, DT40 TDP1 no CPT inconclusive, HT1080-NT tox 10.1%, TDP1 cell CPT inconclusive, ALOX12 inh inactive and HT1080 IDH1KD tx 9.0%.
Screening C[C@@H]1CN([C@@H](C)CO)S(=O)(=O)c2ccc(Br)cc2O[C@H]1CN(C)Cc1ccccc1F returned IL1B secr inh -23.0, DT40 TDP1 no CPT 10.3µM*, HT1080-NT tox inconclusive, TDP1 cell CPT 14.6µM*, ALOX12 inh -8.0% and HT1080 IDH1KD tx inconclusive.
`COc1ccc(CCNC(=O)c2ccc(-c3ccc([N+](=O)[O-])cc3)o2)cc1OC` gave IL1B secr inh inconclusive, DT40 TDP1 no CPT inconclusive, HT1080-NT tox -20.4%, TDP1 cell CPT 18.4µM*, ALOX12 inh 2.7% and HT1080 IDH1KD tx -23.7%.
For O/N=C1/CCN(Cc2ccccc2)C1 the results were ALOX12 inh 62.0%.
For CCc1ccc(CN2CCN(C(=O)c3cccc(OC)c3OC)CC2)cc1 the results were IL1B secr inh inconclusive, DT40 TDP1 no CPT inconclusive, HT1080-NT tox -11.5%, TDP1 cell CPT inconclusive, ALOX12 inh inconclusive and HT1080 IDH1KD tx 14.1µM*.
For CC(=O)N1c2ccc(S(=O)(=O)N3CCC(C(=O)N4CCN(c5cccc(C(F)(F)F)c5)CC4)CC3)cc2CC1C (configuration not stated) the results were IL1B secr inh -29.9, DT40 TDP1 no CPT 2.31µM*, HT1080-NT tox inconclusive, TDP1 cell CPT 8.2µM*, ALOX12 inh -8.4% and HT1080 IDH1KD tx -27.9%.
Screening O=C(CCS(=O)(=O)c1cccs1)Nc1ccc(C(=O)Nc2ccccc2F)cc1 returned DT40 TDP1 no CPT -11.5%, TDP1 cell CPT inconclusive and ALOX12 inh -18.4%.
For Cc1cc(=O)oc2cc(OCC(=O)NCCc3c[nH]c4ccc(F)cc34)ccc12 the results were IL1B secr inh -25.2, DT40 TDP1 no CPT 13.1%, HT1080-NT tox 4.8%, TDP1 cell CPT -17.7%, ALOX12 inh 4.1% and HT1080 IDH1KD tx 12.6%.
For Cc1cc(=O)[nH]c(N/N=C/c2c[nH]c3ccccc23)n1 the results were IL1B secr inh 14.2, DT40 TDP1 no CPT inconclusive, HT1080-NT tox 1.3%, TDP1 cell CPT inconclusive, ALOX12 inh 6.8% and HT1080 IDH1KD tx -2.2%.
COc1cc(NC(=O)c2ccccc2)c(OC)cc1Cl was read as IL1B secr inh 8.8, DT40 TDP1 no CPT inconclusive, HT1080-NT tox -18.6%, TDP1 cell CPT -27.8%, ALOX12 inh 0.0% and HT1080 IDH1KD tx -14.1%.
Screening O=C(NC(C(=O)c1ccccc1)N1CCCCC1)c1cccs1 (configuration not stated) returned ALOX12 inh -25.3%.
Screening COc1ccc(C)cc1NC(=O)Cn1cccc1-c1nc(-c2ccc(F)cc2)no1 returned ALOX12 inh 1.6%.
`Clc1ccc(SCCOCCN2CCc3ccccc3C2)cc1` gave IL1B secr inh inconclusive, DT40 TDP1 no CPT inconclusive, HT1080-NT tox 23.1µM*, TDP1 cell CPT inconclusive, ALOX12 inh inconclusive and HT1080 IDH1KD tx inconclusive.
COCc1nnc(NC(=O)c2cccc3c2ccn3C)s1 was read as ALOX12 inh -10.0%.
`COc1cc(CNC(=O)C2CCN(c3cn[nH]c(=O)c3)C2)cc(OC)c1` (configuration not stated) gave ALOX12 inh 30.6%.
Screening COc1ccc(N2Cc3c(NCC4CCCCC4)ncnc3N(C)CC2=O)cc1 returned ALOX12 inh 17.7%.
`CC(NC(=O)CSc1nnc(COc2ccc(Cl)cc2)n1C)c1cccc2ccccc12` (configuration not stated) gave ALOX12 inh -1.1%.
COCCNC(=O)C1CCN(c2nc3ccccc3nc2C(F)(F)F)CC1 was read as DT40 TDP1 no CPT -20.4%, TDP1 cell CPT inconclusive and ALOX12 inh -1.5%.
COC(=O)CN(C)Cc1cn(-c2ccc(C)cc2)nc1-c1cccc(C)c1 was read as ALOX12 inh 35.5%.
`CCOC(=O)c1c(-c2ccccc2)oc2cc(CN(C)C)c(O)c(CN(C)C)c12` gave IL1B secr inh 65.7, DT40 TDP1 no CPT inconclusive, HT1080-NT tox inconclusive, TDP1 cell CPT inconclusive, ALOX12 inh -25.9% and HT1080 IDH1KD tx 11.2µM*.
For Cc1cc(N2CCCCC2)nc2ccc(NC(=O)/C=C/c3ccc(OCCC(C)C)cc3)cc12 the results were DT40 TDP1 no CPT 18.4µM*, TDP1 cell CPT -109.9% and ALOX12 inh 0.4%.
COc1cc(C(=O)Nc2ccc(NC(=O)C3CCCCC3)nc2)cc(OC)c1OC was read as IL1B secr inh -1.3, DT40 TDP1 no CPT 18.4µM*, HT1080-NT tox inconclusive, TDP1 cell CPT inconclusive, ALOX12 inh -26.5% and HT1080 IDH1KD tx inconclusive.
Screening CSc1nnc2n(C)c3c(c(=O)n12)C1(CCCC1)Cc1ccccc1-3 returned IL1B secr inh 1.3, DT40 TDP1 no CPT 25.9µM*, HT1080-NT tox -10.6%, TDP1 cell CPT inconclusive, ALOX12 inh 0.0% and HT1080 IDH1KD tx -9.4%.
For COc1ccc(S(=O)(=O)N2CCCCCC2)cc1C(=O)N(C)Cc1ccco1 the results were IL1B secr inh -0.6, DT40 TDP1 no CPT 18.4µM*, HT1080-NT tox -0.5%, TDP1 cell CPT 25.9µM*, ALOX12 inh -10.5% and HT1080 IDH1KD tx 2.8%.
Screening COc1ccc(C(=O)N2CCn3c(nnc3-c3ccncc3)C2)cc1 returned ALOX12 inh 4.1%[6.33 µM].
`CCCCCn1c(=O)[nH]c2cc(C(=O)NCCN(CC)CC)ccc2c1=O` gave IL1B secr inh -11.8, DT40 TDP1 no CPT 20.6µM*, HT1080-NT tox inconclusive, TDP1 cell CPT 9.2µM*, ALOX12 inh -3.3% and HT1080 IDH1KD tx inconclusive.
